Screen size: about 200,000 compounds; about 18,000 (9%) were called active. Cut-off read from the data, not from the text of the source: active = inhibition above about 50%; inactive = the rest. The entries come from a sample that favours actives as a whole.

What is called inhibition is the drop in the measured response relative to a control, in per cent.

This experiment is described as follows: Leishmania major promastigote growth inhibition, primary screen (AID 1063).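 Note: promastigotes grown with compound for 44 hours at 28 °C.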 The conditions noted are these: Leishmania major promastigotes, resazurin fluorescence viability; at 10 µM; active compounds read high.
`CCOC(=O)Cc1csc(NC(=O)CSc2ccc(Br)cc2)n1`: the inhibition is 77.7% (active).

For `Cc1ccc(-c2noc(CC(c3ccccc3)c3ccccc3)n2)cc1`, the inhibition is 7.54% (inactive).

In the case of `CCC(CC)C(=O)N1CC(=O)Nc2ccc(Br)cc2C1c1ccccc1` (stereo unspecified), the inhibition was 14.8% (inactive).

For the compound `CCOCCCNC(=O)C(NC(=O)Cc1c[nH]c2ccccc12)c1ccc(OC)cc1` (stereo unspecified), the inhibition was -7.71% (inactive).

Regarding `O=C(Nc1ccc2ccccc2c1)/C(=C\c1ccc2c(c1)OCO2)NC(=O)c1ccco1`, the inhibition is 1.7% (inactive).

Consider `CC1CN(CCCOc2ccccc2-c2ccccc2)CC(C)O1` (stereo unspecified), for which the inhibition was 88.7% (active).

Consider `CC(C)(CNC(=O)c1ccc(Cl)c(S(=O)(=O)N2CCc3ccccc3C2)c1)N1CCOCC1`, for which the inhibition is 50.3% (active).

Take `Oc1ccccc1N1CCN(C(=S)NCc2ccccc2)CC1`: the inhibition is -5.57% (inactive).

With `CCN1C(=O)/C(=C\N2CCN(c3ccccc3)CC2)SC1=S`, the inhibition was 0.18% (inactive).

Regarding `c1coc(CNc2ncnc3ccccc23)c1`, the inhibition is 32.3% (inactive).

Take `CCN(CC)S(=O)(=O)c1ccc(N(C)Cc2cccc(OC)c2OC)nc1`: the inhibition is 8.96% (inactive).

As to `O=C(NCc1cccnc1)c1cccc(-c2cc3ccccc3oc2=O)c1`, the inhibition is 3.42% (inactive).

With `Cc1nc2ccc(NC(=S)N3CCC(C)CC3)cc2nc1C`, the inhibition is -1.44% (inactive).

In the case of `CCOC(=O)Cc1csc(NC(=O)C(C)(C)C)n1`, the inhibition is -0.74% (inactive).

Regarding `COc1cc(NC(=O)c2cccnc2SC)cc(OC)c1`, the inhibition was 1.73% (inactive).

Turning to `O=C(/C=C/c1ccc([N+](=O)[O-])cc1)NCCSCc1ccco1`, the inhibition was 62.9% (active).

For the compound `Cc1nn(CCOc2ccc(Br)cc2)c(C)c1[N+](=O)[O-]`, the inhibition is -0.48% (inactive).

Consider `CC(C)NC(=S)Nc1cccc2cnccc12`, for which the inhibition was -1.24% (inactive).

As for `O=C(NCC(O)c1ccc([N+](=O)[O-])cc1)C1CCCCC1` (stereo unspecified), the inhibition was -8.78% (inactive).

For the compound `O=C1c2ccccc2NC(c2ccccc2O)N1NS(=O)(=O)c1ccccc1` (stereo unspecified), the inhibition is 7.23% (inactive).

Take `CN(C)NC(=O)C(NC(=O)c1ccc(N)cc1)C12CC3CC(CC(C3)C1)C2` (stereo unspecified): the inhibition is 3.34% (inactive).

As to `Cc1cc(C)c2nc(-c3cccnc3)cc(C(=O)Nc3ccc(S(=O)(=O)Nc4onc(C)c4C)cc3)c2c1`, the inhibition is -3.47% (inactive).

`COc1ccc(NC(=O)CCN2CCCC2)c(OC)c1`: the inhibition was -0.8% (inactive).

Regarding `CC(C)Nc1nnc(SCC(=O)/C=C2\N(C)c3ccccc3C2(C)C)s1`, the inhibition was 2.98% (inactive).

As to `Cc1cc(C)cc(C(=O)NC2C(=O)N3C(C(=O)O)=C(CSc4nnc(C)s4)CSC23)c1` (stereo unspecified), the inhibition is -0.22% (inactive).

Turning to `C=CCOC(=O)C1=C[C@@H](c2ccccc2)C[C@@H](OCc2ccc(CO)cc2)O1`, the inhibition was 13.8% (inactive).

Consider `COc1ccc(N2C(=O)CC(Nc3ccc(F)cc3)C2=O)c([N+](=O)[O-])c1` (stereo unspecified), for which the inhibition is -0.61% (inactive).

For `COc1cccc2c(N/N=C/c3ccco3)cc(C)nc12`, the inhibition is 2.22% (inactive).

Turning to `Cc1ccc(C(=O)NC(=S)NCCN2CCOCC2)cc1`, the inhibition is 65.4% (active).

Take `CCCC(=O)OCC(=O)Nc1cc(Cl)ccc1[N+](=O)[O-]`: the inhibition is -6.12% (inactive).

Take `CCCCOC(=O)c1ccc(N2C(=O)CC(N3CCN(C/C=C/c4ccccc4)CC3)C2=O)cc1` (stereo unspecified): the inhibition is -5.72% (inactive).

`CCOC(=O)N1CCN(CCC(=O)Nc2cc(OC)ccc2OC)CC1`: the inhibition is -3.46% (inactive).

On to `CC(C)NC(=S)NN=C1CCCCCCCCCCC1`, for which the inhibition was 18.9% (inactive).

Take `COC(=O)/C(=C1\Oc2ccc(C(C)(C)C)cc2S1)C(F)(F)F`: the inhibition was -4.31% (inactive).

Regarding `C=CCOCCN(C)C1=NS(=O)(=O)c2ccccc21`, the inhibition is -5.84% (inactive).

Turning to `Cn1nnnc1SCC(=O)NNC(=O)c1ccc(Br)cc1`, the inhibition is -7.24% (inactive).

For the compound `Cc1ccc(Sc2ccncc2S(N)(=O)=O)cc1`, the inhibition is 84.9% (active).

In the case of `Cc1ccc(OCCCn2c(=O)oc3ccccc32)cc1`, the inhibition was -3.5% (inactive).

Regarding `CC(=O)C1C(c2cccc(Oc3ccccc3)c2)NC(=O)NC1(O)C(F)(F)F` (stereo unspecified), the inhibition is -1.39% (inactive).

In the case of `COc1cccc(OC)c1C(=O)OCC(=O)/C(C#N)=C(\C)N`, the inhibition is -3.93% (inactive).

Take `COc1ccc(CCN2C(=O)c3[nH]nc(-c4ccccc4O)c3C2c2ccc(C)cc2)cc1OC` (stereo unspecified): the inhibition was 75% (active).

Regarding `CCCCC1N2CC3([N+](=O)[O-])CN1CC([N+](=O)[O-])(C2)C3(C)C` (stereo unspecified), the inhibition is -3.35% (inactive).

As for `COC(=O)Cc1ccc(NC(=S)NCc2ccco2)cc1`, the inhibition is -3.07% (inactive).

On to `Cc1cc(SCC(=O)c2ccccc2)nc(SCC(=O)c2ccccc2)n1`, for which the inhibition was -2.75% (inactive).

As for `CCOC(=O)C1CCN(C(=O)C2CCN(S(=O)(=O)c3c(C)noc3C)CC2)CC1`, the inhibition is -2.98% (inactive).

For `Cc1nn(CC(=O)Nc2nc3ccccc3s2)c(C)c1[N+](=O)[O-]`, the inhibition is 50.5% (active).

Regarding `Cc1cccc(C)c1N1CCN(S(=O)(=O)N2CCCCC2)CC1`, the inhibition is 15.9% (inactive).

Consider `CN(C)CC(O)COc1ccc(C(C)(C)c2ccc(OCC(O)CN(C)C)cc2)cc1` (stereo unspecified), for which the inhibition is 100% (active).

In the case of `O=C(CSc1nc2ccccc2[nH]1)c1cccs1`, the inhibition is 8.11% (inactive).

With `Cc1nccn1CCCNC(=O)CC1C(=O)NCCN1Cc1ccc(Cl)c(F)c1` (stereo unspecified), the inhibition was 5.03% (inactive).

On to `COc1ccc(C2=NN(C(=O)c3cccnc3)C(c3ccccc3)C2)cc1` (stereo unspecified), for which the inhibition is 5.17% (inactive).

Consider `Fc1ccc(Cn2nnnc2C(c2cccs2)N2CCCCCC2)cc1` (stereo unspecified), for which the inhibition is 5.18% (inactive).

Consider `CCOC(=O)C1=C(CN2CCc3ccccc32)NC(=O)NC1c1ccc(Cl)cc1` (stereo unspecified), for which the inhibition is 55.5% (active).

`Cc1ccc(NC(=O)c2cc([N+](=O)[O-])ccc2Cl)c(O)c1`: the inhibition was 15.1% (inactive).

As to `Cn1c(-c2ccccc2)c[n+]2c1CCCCC2`, the inhibition was 0.17% (inactive).

Regarding `Cc1ccc(CN(Cc2cccnc2)C(=S)Nc2cc(Cl)ccc2C)cc1`, the inhibition was 93.8% (active).

Regarding `c1ccc(-c2cc3c(NCC4COc5ccccc5O4)ncnc3s2)cc1` (stereo unspecified), the inhibition is 98.8% (active).

As to `O=C(O)c1cccc(NC(=S)N/N=C/c2c[nH]c3ccccc23)c1`, the inhibition is -4.34% (inactive).

Consider `CCN=c1sc(C(=O)Nc2ccccc2)c(C)n1CC`, for which the inhibition was -3.21% (inactive).

Take `Cc1cccc2c(=O)n3c(nc12)CCCCC3`: the inhibition is -1.77% (inactive).

Regarding `O=C(CCC(=O)N1CCCC1)Nc1ccc([N+](=O)[O-])cc1`, the inhibition was -1.46% (inactive).

As to `C/C(=N/NC(=O)c1ccc(NC(=O)c2ccc(F)cc2)cc1)c1ccccc1`, the inhibition was -6.46% (inactive).

For `Cc1ccnc(NC(=O)CCC(=O)N(CC(=O)NCc2ccccc2)Cc2ccco2)c1`, the inhibition is -5.25% (inactive).

Regarding `CCOc1ccc(S(=O)(=O)N(CC(=O)NCC(F)(F)F)Cc2ccco2)cc1`, the inhibition was -5.48% (inactive).

Consider `O=C(Nc1ccccc1)N1CCN(Cc2ccccc2)CC1`, for which the inhibition is -1.08% (inactive).

`Cc1ccccc1NC(=O)NC1(C(=O)N2CCCC2)CCCCC1`: the inhibition was -6.94% (inactive).

Regarding `CCC(c1nnnn1Cc1ccco1)N(CCc1ccccc1)Cc1cc2cccc(C)c2[nH]c1=O` (stereo unspecified), the inhibition was 39.7% (inactive).

Turning to `O=C(NCCCN1CCOCC1)c1cnn2c(-c3ccccc3)cc(-c3ccccc3)nc12`, the inhibition was 19% (inactive).

Take `COc1cc(SC)ccc1C(=O)NCCOc1ccccc1Cl`: the inhibition is 1.79% (inactive).

Take `Cc1ccc(-c2noc(CCC(N)=O)n2)cc1`: the inhibition is -4.98% (inactive).

On to `O=C(CC1Nc2ccccc2NC1=O)Nc1ccccc1NC(=O)CC1Nc2ccccc2NC1=O` (stereo unspecified), for which the inhibition is -4.12% (inactive).

In the case of `CNS(=O)(=O)c1ccc(N2CCCC2=O)c([N+](=O)[O-])c1`, the inhibition is -4.3% (inactive).

Turning to `Cc1ccc(-c2cc(C(=O)N3CCc4ccccc4C3)no2)cc1`, the inhibition is -3.45% (inactive).

On to `CCN(CCCNC(=O)CSc1cc(=O)n(C)c2cc(Cl)ccc12)Cc1ccccc1`, for which the inhibition is 20.1% (inactive).

`O=C(CSc1ccc(-c2ccc(F)cc2)nn1)Nc1ccc2c(c1)OCCO2`: the inhibition was -7% (inactive).

Consider `O=C1CCC(CCC(=O)N2CCCC(C(=O)c3ccc(Cl)cc3)C2)=NN1` (stereo unspecified), for which the inhibition was -5.05% (inactive).

With `O=C(Nc1ccc(NC(=O)c2ccco2)c(Cl)c1)c1cccc([N+](=O)[O-])c1`, the inhibition is -5.27% (inactive).

Regarding `COc1cc(OC)cc(-c2nc3ccccc3c(=O)n2NC(=O)c2cccnc2Cl)c1`, the inhibition was 46.3% (inactive).

Consider `O=C(CSc1nc(O)c(Cc2ccccc2)c(=O)[nH]1)Nc1nc2c(s1)CCCC2`, for which the inhibition was 2.85% (inactive).

In the case of `Cc1onc(-c2ccccc2)c1C(=O)NNC(=S)NC(=O)c1ccc(F)cc1`, the inhibition is -0.74% (inactive).

In the case of `COc1ccc(F)c(-c2nc(CN3CCC(c4ccccc4)CC3)c(C)o2)c1`, the inhibition was 48.2% (inactive).

As for `C/C(=N\NC(=S)NC(C)C)c1ccc(C(C)(C)C)cc1`, the inhibition is 15% (inactive).

Take `Cc1[nH]n(-c2cccc(Cl)c2)c(=O)c1/C=N/n1c(C)nc2ccccc2c1=O`: the inhibition is -15.8% (inactive).

In the case of `Cc1cccc(C(=O)OCC(=O)NCC(C)C)c1O`, the inhibition is -1.6% (inactive).

Consider `CCCCn1c(=S)[nH]c2cc(S(=O)(=O)N3CCCCC3)ccc21`, for which the inhibition is 96.4% (active).

On to `c1ccc2c(c1)CSc1sccc1C2=C1CCNCC1`, for which the inhibition is 58.3% (active).

Turning to `O=C(COc1ccc(Cl)cc1)NCc1nnc(SCC(=O)NCC2CCCO2)o1` (stereo unspecified), the inhibition was -8.43% (inactive).

As for `C/C(=N/OC(=O)c1cccc(C(F)(F)F)c1)c1cnccn1`, the inhibition is -8.57% (inactive).

For the compound `COc1ccc2[nH]c(=O)c(CNc3ccc(C)c(C)c3)cc2c1`, the inhibition was 98.6% (active).

As to `CCn1c(COc2ccccc2)nnc1SCC(=O)Nc1ccc2c(c1)OCCO2`, the inhibition was -3.59% (inactive).

Turning to `Cc1[nH]c2ccccc2c1CCN(Cc1cccs1)C(=S)NC(C)(C)C`, the inhibition is -1.09% (inactive).

Take `CC(C)C(=O)Nc1c(O)c2ccccc2[nH]c1=O`: the inhibition was -11.4% (inactive).

`COc1cccc(/C=N/NC(=O)c2[nH]nc3c2CCc2ccccc2-3)c1O`: the inhibition is 98% (active).

Take `CN(C)c1ccc(/C=N/NC(=O)c2ccc(Cn3cc(Br)cn3)o2)cc1`: the inhibition was 3.04% (inactive).

As for `O=S(=O)(O)c1nc2ccccc2n1Cc1ccc(Cl)cc1`, the inhibition was -5.39% (inactive).

On to `CC(C)C(=O)NC(NC(=S)NC1CCS(=O)(=O)C1)C(Cl)(Cl)Cl` (stereo unspecified), for which the inhibition was -3.47% (inactive).

The values above are taken from PubChem BioAssay AID1063 (University of Pittsburgh Molecular Library Screening Center, 2008).
